# Reference: PubChem BioAssay
# Unmarked numbers belong to inactive results. The source made the active and inactive calls.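 The calls were made as follows: active = inhibition above the hit cutoff set in the earlier primary screen (cut at about 27% in these data); inactive = the rest.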
# Molecular target: Protein phosphatase methylesterase 1 (Homo sapiens) (UniProt Q9Y570)
# Experiment: human PME-1 methylesterase inhibition confirmation – biochemical, fluorescence polarization, FP-Rh probe, triplicate (AID 2171);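 also: 0% = enzyme with DMSO and 100% = wells lacking PME-1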
# Settings: recombinant PME-1, FP-Rh probe fluorescence polarization; at 5.9 µM; active compounds read high
# Chain of Protein phosphatase methylesterase 1 (Homo sapiens) (Q9Y570 whole entry, looked up): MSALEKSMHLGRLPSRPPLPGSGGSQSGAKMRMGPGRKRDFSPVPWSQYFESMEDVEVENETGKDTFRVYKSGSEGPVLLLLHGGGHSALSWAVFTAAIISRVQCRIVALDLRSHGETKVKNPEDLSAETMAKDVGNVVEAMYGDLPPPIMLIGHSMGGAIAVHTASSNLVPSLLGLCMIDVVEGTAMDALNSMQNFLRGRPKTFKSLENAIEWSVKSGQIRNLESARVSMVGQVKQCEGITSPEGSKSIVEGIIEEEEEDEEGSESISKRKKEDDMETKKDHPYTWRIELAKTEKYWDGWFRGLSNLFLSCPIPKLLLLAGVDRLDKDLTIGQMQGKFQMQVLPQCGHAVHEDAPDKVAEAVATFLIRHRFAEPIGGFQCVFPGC
row,Structure (SMILES),inhibition
1,O=[N+]([O-])c1ccc(N/N=C/c2cccc(O)c2O)cc1,23.3%
2,COc1ccc(N=C2NC(=O)S/C2=C\c2ccc(N(C)C)cc2)cc1,37.2% (active)
3,CCn1cc(C(=O)NCCCN2CCCC(C)C2)c(=O)c2cc(S(=O)(=O)N(C)C3CCCCC3)ccc21 (stereo not given),45.2% (active)
4,O=C(O)c1ccc(N=Nc2c(O)[nH]c3cc(Cl)ccc23)cc1,116% (active)
5,COc1ccc(-c2nc(NC(=O)c3[nH]c(C)c(C(C)=O)c3C)sc2C)cc1,55% (active)
6,Cc1[nH]c2ccccc2c1/C=N/Nc1nc(Nc2ccccc2)nc(N2CCOCC2)n1,34.2% (active)
7,CSc1ccccc1C(=O)NCCCn1ccnc1,5.36%
8,Cc1cccc2cc(/C=N/Nc3ccc(C(=O)O)cc3)c(Cl)nc12,43.7% (active)
9,CCCCC(=Nc1ccc(N)cc1)C1=C(O)C(C(=O)OC)C(C)(C)CC1=O (stereo not given),13.4%
10,O=C(COc1ccccc1C(=O)N/N=C\c1ccc(O)c(O)c1)N/N=C/c1ccc(O)c(O)c1,-40.9%
11,COc1ccc(NC(=S)NNc2ccc(S(=O)(=O)Nc3ccccc3C(=O)O)cc2[N+](=O)[O-])cc1,44.9% (active)
12,S=C(NCCNC(=S)Nc1ccccc1)Nc1ccccc1,19.9%
13,N#CC1=C(N)C(C#N)(C#N)C(c2cccnc2)C2CN(C(=O)OCc3ccccc3)CC=C12 (stereo not given),35.5% (active)
14,COc1cc2[nH]c3c(N4CCN(c5ccc(Cl)cc5)CC4)ncnc3c2cc1OC,74.9% (active)
15,CC1=NC(=O)C(N=Nc2cccc(O)c2)N1c1ccccc1 (stereo not given),24.1%
16,COC(=O)c1ccc(C2Nc3cccc4cccc(c34)N2)cc1,51.9% (active)
17,C/C(=N\Nc1cccc([N+](=O)[O-])c1)c1ccccc1O,39.4% (active)
18,COc1ccc(Nc2cnn(-c3nc4ccccc4s3)c(=O)c2Cl)cc1,37.3% (active)
19,Cc1cccc(NC(=O)COC(=O)c2cccc3c2C(=O)c2ccccc2C3=O)c1C,37.5% (active)
20,CCCCn1c(/C=N/Nc2nc3ccccc3[nH]2)nc2ccccc21,61.3% (active)

row,Structure (SMILES),inhibition
1,CCC(C)c1ccc(S(=O)(=O)N2CCN(C(=O)COc3ccc4c(C)cc(=O)oc4c3)CC2)cc1 (stereo not given),0.33%
2,O=c1[nH]c(C2CCN(S(=O)(=O)c3ccc(F)cc3)CC2)nc2c1nnn2Cc1ccc2c(c1)OCCO2,41% (active)
3,O=[N+]([O-])c1cc(S(=O)(=O)Nc2cccc(C(F)(F)F)c2)ccc1-n1nnc2ccccc21,18.7%
4,CCC1Sc2ccc(S(=O)(=O)CCC(=O)Nc3ccc(OC(F)(F)F)cc3)cc2NC1=O (stereo not given),17.3%
5,CN(C)c1ccc(NC(=O)Nc2ccc3snnc3c2)cc1,21%
6,Cc1ccc(O)c(C(=O)c2cc(C#N)c(=O)n(-c3nccs3)c2)c1,-1.15%
7,Nc1cc(Cl)nc(N/N=C/c2c(O)ccc3ccccc23)n1,21.6%
8,Cc1cccc(OCCn2cc(/C=N/NC(=O)c3ccncc3)c3ccccc32)c1,2.22%
9,CCOc1cc(/C=N/NC(=O)c2cccc([N+](=O)[O-])c2)ccc1OS(=O)(=O)c1ccccc1,19.9%
10,Cc1cc(O)c(NC(=S)NC(=O)c2ccc(-c3ccc(Cl)cc3)o2)cc1C,42.2% (active)
11,CCN(CC)c1ccc(/C=N/NC(=O)c2cccc(S(=O)(=O)Nc3ccccc3OC)c2)c(O)c1,25.8%
12,Nc1c(C(=O)Nc2ccccc2F)sc2nc(-c3ccco3)ccc12,19.9%
13,Brc1ccc(C2Nc3cccc4cccc(c34)N2)s1,20.5%
14,Cc1c(C(=O)OC/C(O)=C(\C#N)c2nc3ccccc3[nH]2)oc2ccccc12,-5.29%
15,C=CCn1c(O)c(N=Nc2ccccc2O)c2ccccc21,29.2% (active)
16,COc1ccc2oc(C(=O)OCC(=O)N3CCN(S(=O)(=O)c4ccc(C)cc4)CC3)c(C)c2c1,17.9%
17,c1ccc2c(c1)OCCc1c-2[nH]c2ccccc12,21.9%
18,C#CCN1c2ccccc2Sc2cccnc21,1.92%
19,O=C(CN1CCCc2ccccc21)N/N=C/c1c(O)ccc2ccccc12,5.54%
20,CCc1ccc(NC(=O)Nc2cccs2)cc1,17.9%
